The results in this text go back to PubChem BioAssay (NCI).

Each structure is given as a SMILES string. Compounds without any hit were thinned out: in the full panel of roughly 83,000, 20% have a hit.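 Values shown are percent growth following 48 h exposure of cells in 96-well plates to a single concentration of compound; below 10 was considered active.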 Unmarked numbers belong to inactive results. Activity calls are given as the source filed them.

The test system of the experiment is HL-60(TB) leukemia. Briefly: NCI-60 one-dose screen, 48 h (100 = growth as untreated, 0 = no growth, -100 = all killed). The conditions noted are these: 10 µM unless noted.
On to `CCC(C)CC(C)C(=O)c1c(O)ccn(O)c1=O` (stereo unspecified), for which the growth was -0.418% (active).
For `Cc1ccc(S(=O)(=O)O)c(C)c1`, the growth is 100%.
With `c1coc(CNc2ccnc(Nc3ccc(OCCN4CCCCC4)cc3)n2)c1`, the growth is 74.6%.
For `C=C(C)[C@@H]1CC[C@]2(CO)CC[C@]3(C)[C@H](CC[C@@H]4[C@@]5(C)CCCNC(C)(C)[C@@H]5CC[C@]43C)[C@@H]12` the value was -51.9% (active); for `CN(C)c1ccc(/C=C(\C#N)c2cc3ccccc3[nH]2)cc1`, 22.2%.
On to `C=CC(=O)N1CCN(c2cccc(Oc3nccc(Nc4nnc(-c5ccc(Br)cc5)s4)n3)c2)CC1`, for which the growth is 51.1%.
